# Measured values taken from PubChem BioAssay (NCI).
# This is part of a sample that, as a whole, favours compounds with a hit. Of some 79,000 tested, about 15% had one in any assay. Unmarked numbers belong to inactive results. Active and inactive are the calls of the source. No stated cut-off is given here; in the data, active means growth inhibition above about 70%; inactive means the rest.
# How the values were obtained:
# [1] = NCI Yeast Anticancer Drug Screen. Data for the rad50 strain (AID 155);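 further: 0% = growth of vehicle-only cultures of the same strain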; conditions: S. cerevisiae rad50 strain growth inhibition, active compounds read high
# In short: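 A DNA repair-deficient yeast mutant serves as the test organism; compound-induced growth inhibition is calculated against vehicle-treated cells.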
# [2] = NCI Yeast Anticancer Drug Screen. Data for the mec2-1 strain (AID 157); conditions: S. cerevisiae mec2-1 strain, active compounds read high
# In short: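 Vehicle-treated cultures served as reference for growth inhibition of compound-exposed mec2-1 yeast.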
# [3] = NCI Yeast Anticancer Drug Screen. Data for the sgs1 mgt1 strain (AID 161);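 further: 0% = growth of cultures given vehicle only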; conditions: S. cerevisiae sgs1 mgt1 strain, active compounds read high
# In short: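 Read-out: growth inhibition vs vehicle controls. Cells: mutant yeast strain deficient in DNA damage repair.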
# [4] = NCI Yeast Anticancer Drug Screen. Data for the cln2 rad14 strain (AID 165);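 further: 0% = growth equal to vehicle treated cultures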; conditions: S. cerevisiae cln2 rad14 strain, active compounds read high
# In short: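 Each compound was tested on cln2 rad14 yeast. Inhibition of growth was calculated against vehicle-exposed controls.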
# [5] = NCI Yeast Anticancer Drug Screen. Data for the bub3 strain (AID 167); conditions: S. cerevisiae bub3 mutant strain, active compounds read high
# In short: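 Inhibition values come from growth of compound-treated mutant yeast normalised to vehicle-treated controls.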
# [6] = NCI Yeast Anticancer Drug Screen. Data for the mlh1 rad18 strain (AID 175); conditions: S. cerevisiae mlh1 rad18 strain growth inhibition, active compounds read high
# In short: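 Vehicle-treated cultures served as the reference for growth inhibition in a yeast strain carrying DNA damage repair alterations exposed to each compound.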
# [7] = at 5.0 µM (retest, dose inferred, filed as 0.5)
# [8] = at 50.0 µM (retest, dose inferred, filed as 5.0)
SMILES,"growth inhibition [1, 7]","growth inhibition [1, 8]",growth inhibition ([1]; at 50.0 µM),"growth inhibition [2, 7]","growth inhibition [2, 8]",growth inhibition ([2]; at 50.0 µM),"growth inhibition [3, 7]","growth inhibition [3, 8]",growth inhibition ([3]; at 50.0 µM),"growth inhibition [4, 7]","growth inhibition [4, 8]",growth inhibition ([4]; at 50.0 µM),"growth inhibition [5, 7]","growth inhibition [5, 8]",growth inhibition ([5]; at 50.0 µM),"growth inhibition [6, 7]","growth inhibition [6, 8]",growth inhibition ([6]; at 50.0 µM)
CCC(=O)Nc1ccc(NC(C)=O)cc1,-6%,-9%,-17.6%,-9%,1%,-6.9%,-5%,6%,-8.65%,6%,-16%,-11.6%,-10%,-3%,23.2%,-8%,-28%,-8.9%
O=C1c2ccccc2C(O)(c2ccccc2)N1c1ccc([N+](=O)[O-])cc1 (configuration not stated),7%,99% (active),99% (active),10%,100% (active),99.3% (active),0%,99% (active),99.3% (active),-3%,99% (active),98.9% (active),-2%,99% (active),99% (active),5%,99% (active),99.3% (active)
C=C1C(=O)OC(C)(C)C1c1ccc(Cl)c(Cl)c1 (configuration not stated),25%,99% (active),99.5% (active),35%,99% (active),99.8% (active),39%,99% (active),99.8% (active),18%,97% (active),99.2% (active),37%,99% (active),99.5% (active),38%,98% (active),99.7% (active)
CN(C)CCOC1OCN(C)CC1(C)C (configuration not stated),0%,-12%,4.55%,0%,-7%,7.2%,-1%,-8%,-0.9%,1%,-15%,36.1%,-2%,-3%,-3.75%,2%,-12%,-1.05%
COc1cc(C2C(Cl)C(=O)N2NC(=O)c2ccc(NC(C)=O)cc2)cc(OC)c1OC (configuration not stated),1%,-16%,-8.6%,-9%,-16%,-10.1%,-9%,-7%,8.15%,-16%,-5%,19.1%,3%,-2%,-9.3%,-10%,3%,12.3%
CC(C)(C)C1=CC(N2CCCCC2)(C(C)(C)C)C=C(C(C)(C)C)C1=O,0%,55%,93.8% (active),-2%,64%,91.8% (active),3%,77% (active),95.3% (active),-3%,30%,65.3%,-6%,35%,81.2% (active),0%,73% (active),94.8% (active)
CCOC(=O)/C(=C\c1cccc([N+](=O)[O-])c1)C(C)=O,36%,98% (active),93.2% (active),24%,99% (active),94.8% (active),33%,99% (active),93.2% (active),27%,98% (active),90.5% (active),62%,99% (active),92% (active),41%,99% (active),92.3% (active)
CNCC(O)c1cccc(O)c1 (configuration not stated),7%,11%,74.9% (active),2%,-9%,14.8%,2%,-7%,45%,8%,-12%,19%,0%,-18%,21.2%,1%,-5%,31%
CCCCCC(C)NCC(O)Cc1ccc(OCCCC)cc1 (configuration not stated),22%,100% (active),99.5% (active),29%,99% (active),99.3% (active),37%,100% (active),99.3% (active),34%,100% (active),98.9% (active),42%,100% (active),99.5% (active),20%,100% (active),99.7% (active)
